In all, about 2,900 compounds were measured (“NF-kB SEAP reporter activity, fold change vs agonist alone”: median about 0.99, highest 2% from about 2.6 on). Many of the other results were omitted from the sample, so the highest values are more common in it than they were.
What was measured:
RAW-Dual [1] = test: NF-kB SEAP reporter activity, fold change vs agonist alone; cytotoxicity flag (confluency mask): not cytotoxic; higher = enhanced NF-kB activity
Method in brief: (§1)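 Cytotoxic wells were those whose IncuCyte confluency was below 70% of agonist controls in both mask sets. The cells were RAW-Dual macrophages at 50,000 cells/well in DMEM on 384-well plates, dosed with 50 nL of library stock by pin tool, stimulated with a PRR agonist 1 h later, and kept at 37 °C, 5% CO2 for 20 hours. IRF and NF-κB reporter activity, as fold change over agonist-alone wells, came from supernatant read by QuantiLuc luminescence and QuantiBlue absorbance, respectively.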

RAW-Dual [2] = test: NF-kB SEAP reporter activity, fold change vs agonist alone; higher = enhanced NF-kB activity; conditions: library stock concentration (final ~1000-fold dilution): 10 mM
Method in brief: as §1

RAW-Dual [3] = test: NF-kB SEAP reporter activity, fold change vs agonist alone; cytotoxicity flag (confluency mask): cytotoxic (confluency <70% of control); higher = enhanced NF-kB activity
Method in brief: as §1

[4] = agonist: ODN 1826 (TLR9) 0.5 ug/mL
[5] = agonist: Pam2CSK4 (TLR2/6) 0.1 ug/mL
[6] = agonist: Pam3CSK4 (TLR2/1) 0.1 ug/mL
[7] = cytotoxicity flag (confluency mask): not cytotoxic, agonist: Imiquimod (TLR7) […]
[8] = cytotoxicity flag (confluency mask): not cytotoxic, agonist: MPLA (TLR4) […]
[9] = cytotoxicity flag (confluency mask): cytotoxic (confluency <70% of control), agonist: Imiquimod (TLR7) […]
[10] = cytotoxicity flag (confluency mask): cytotoxic (confluency <70% of control), agonist: MPLA (TLR4) […]

## CS(=O)(=O)CCNCc1ccc(-c2ccc3ncnc(Nc4ccc(OCc5cccc(F)c5)c(Cl)c4)c3c2)o1 (library stock concentration (final ~1000-fold dilution): 10 mM)
RAW-Dual [1]; agonist: LPS (TLR4) 0.1 ug/mL
  NF-kB SEAP reporter activity: 2.56
RAW-Dual [1]; [4]
  NF-kB SEAP reporter activity: 0.324
RAW-Dual [1]; [5]
  NF-kB SEAP reporter activity: 0.657
RAW-Dual [1]; [6]
  NF-kB SEAP reporter activity: 1.19

## Cc1cc(Nc2ncnc3ccc(-c4ccc(CNCCS(C)(=O)=O)o4)cc23)ccc1Oc1ccn2ncnc2c1
RAW-Dual [2]; [7]
  NF-kB SEAP reporter activity: 1.08
RAW-Dual [2]; [8]
  NF-kB SEAP reporter activity: 1.53

## CS(=O)(=O)CCNCc1ccc(-c2ccc3ncnc(Nc4ccc(OCc5cccc(F)c5)c(Cl)c4)c3c2)o1.Cc1ccc(S(=O)(=O)O)cc1.Cc1ccc(S(=O)(=O)O)cc1.O
RAW-Dual [2]; [8]
  NF-kB SEAP reporter activity: 1.99

## CS(=O)(=O)CCNCc1ccc(-c2ccc3ncnc(Nc4ccc(OCc5cccc(F)c5)c(Cl)c4)c3c2)o1.Cc1ccc(S(=O)(=O)O)cc1.Cc1ccc(S(=O)(=O)O)cc1
RAW-Dual [2]; [7]
  NF-kB SEAP reporter activity: 1.68
RAW-Dual [2]; [8]
  NF-kB SEAP reporter activity: 1.56

## CS(=O)(=O)CCNCc1ccc(-c2ccc3ncnc(Nc4ccc(OCc5cccc(F)c5)c(Cl)c4)c3c2)o1.Cc1ccc(S(=O)(=O)O)cc1.Cc1ccc(S(=O)(=O)O)cc1 (library stock concentration (final ~1000-fold dilution): 10 mM)
RAW-Dual [1]; agonist: LPS (TLR4) 0.1 ug/mL
  NF-kB SEAP reporter activity: 4.16
RAW-Dual [1]; [4]
  NF-kB SEAP reporter activity: 0.272
RAW-Dual [1]; [5]
  NF-kB SEAP reporter activity: 0.851
RAW-Dual [1]; [6]
  NF-kB SEAP reporter activity: 1.14

## C=CC(=O)Nc1ccc2ncnc(Nc3ccc(OCc4cccc(F)c4)c(Cl)c3)c2c1.Cc1ccc(S(=O)(=O)O)cc1
RAW-Dual [2]; [7]
  NF-kB SEAP reporter activity: 0.818
RAW-Dual [2]; [8]
  NF-kB SEAP reporter activity: 0.445

## Cc1cc(Nc2ncnc3ccc(-c4ccc(CNCCS(C)(=O)=O)o4)cc23)ccc1Oc1ccn2ncnc2c1 (library stock concentration (final ~1000-fold dilution): 10 mM)
RAW-Dual [1]; agonist: LPS (TLR4) 0.1 ug/mL
  NF-kB SEAP reporter activity: 2.19
RAW-Dual [1]; [4]
  NF-kB SEAP reporter activity: 0.229
RAW-Dual [1]; [5]
  NF-kB SEAP reporter activity: 0.997
RAW-Dual [1]; [6]
  NF-kB SEAP reporter activity: 0.811

## CS(=O)(=O)CCNCc1ccc(-c2ccc3ncnc(Nc4ccc(OCc5cccc(F)c5)c(Cl)c4)c3c2)o1.Cc1ccc(S(=O)(=O)O)cc1.Cc1ccc(S(=O)(=O)O)cc1.O (library stock concentration (final ~1000-fold dilution): 10 mM)
RAW-Dual [1]; agonist: LPS (TLR4) 0.1 ug/mL
  NF-kB SEAP reporter activity: 1.96
RAW-Dual [1]; [4]
  NF-kB SEAP reporter activity: 0.24
RAW-Dual [1]; [5]
  NF-kB SEAP reporter activity: 0.755
RAW-Dual [1]; [6]
  NF-kB SEAP reporter activity: 0.786

## CCCC1CC(C(=O)NC(C(C)Cl)C2OC(SC)C(O)C(O)C2O)N(C)C1 (stereo not given)
RAW-Dual [2]; [7]
  NF-kB SEAP reporter activity: 1.02
RAW-Dual [2]; [8]
  NF-kB SEAP reporter activity: 1.07

## CCCC1CC(C(=O)NC(C(C)Cl)C2OC(SC)C(O)C(O)C2O)N(C)C1 (stereo not given) (library stock concentration (final ~1000-fold dilution): 10 mM)
RAW-Dual [1]; agonist: LPS (TLR4) 0.1 ug/mL
  NF-kB SEAP reporter activity: 1.14
RAW-Dual [1]; [4]
  NF-kB SEAP reporter activity: 1.04
RAW-Dual [1]; [5]
  NF-kB SEAP reporter activity: 1.04
RAW-Dual [1]; [6]
  NF-kB SEAP reporter activity: 1.17

## COc1cccc2c1C(=O)c1c(O)c3c(c(O)c1C2=O)CC(O)(C(C)=O)CC3OC1CC(N)C(O)C(C)O1.Cl (stereo not given) (library stock concentration (final ~1000-fold dilution): 10 mM)
RAW-Dual [3]; agonist: LPS (TLR4) 0.1 ug/mL
  NF-kB SEAP reporter activity: 0.249
RAW-Dual [3]; [4]
  NF-kB SEAP reporter activity: 0.191
RAW-Dual [3]; [5]
  NF-kB SEAP reporter activity: 0.0932
RAW-Dual [3]; [6]
  NF-kB SEAP reporter activity: 0.195

## COc1cccc2c1C(=O)c1c(O)c3c(c(O)c1C2=O)CC(O)(C(C)=O)CC3OC1CC(N)C(O)C(C)O1.Cl (stereo not given)
RAW-Dual [2]; [9]
  NF-kB SEAP reporter activity: 0.365
RAW-Dual [2]; [10]
  NF-kB SEAP reporter activity: 0.213

## CC1CN(CC(Cc2ccccc2)C(=O)NCC(=O)O)CCC1(C)c1cccc(O)c1 (stereo not given) (library stock concentration (final ~1000-fold dilution): 10 mM)
RAW-Dual [1]; agonist: LPS (TLR4) 0.1 ug/mL
  NF-kB SEAP reporter activity: 1.51
RAW-Dual [1]; [4]
  NF-kB SEAP reporter activity: 1.01
RAW-Dual [1]; [5]
  NF-kB SEAP reporter activity: 0.937
RAW-Dual [1]; [6]
  NF-kB SEAP reporter activity: 0.609

## CC1CN(CC(Cc2ccccc2)C(=O)NCC(=O)O)CCC1(C)c1cccc(O)c1 (stereo not given)
RAW-Dual [2]; [7]
  NF-kB SEAP reporter activity: 1.03
RAW-Dual [2]; [8]
  NF-kB SEAP reporter activity: 1.01

## Cn1cc(Nc2nccc(N3CC4CCC(C3)N4C(=O)C3CC3(F)F)n2)cn1 (stereo not given) (library stock concentration (final ~1000-fold dilution): 10 mM)
RAW-Dual [1]; agonist: LPS (TLR4) 0.1 ug/mL
  NF-kB SEAP reporter activity: 0.973
RAW-Dual [1]; [4]
  NF-kB SEAP reporter activity: 1.3
RAW-Dual [1]; [5]
  NF-kB SEAP reporter activity: 1.69
RAW-Dual [1]; [6]
  NF-kB SEAP reporter activity: 2.02

## Cn1cc(Nc2nccc(N3CC4CCC(C3)N4C(=O)C3CC3(F)F)n2)cn1 (stereo not given)
RAW-Dual [2]; [7]
  NF-kB SEAP reporter activity: 1.19
RAW-Dual [2]; [8]
  NF-kB SEAP reporter activity: 0.995

## CC(NCCC(c1ccccc1)c1ccccc1)c1ccccc1.Cl (stereo not given)
RAW-Dual [2]; [10]
  NF-kB SEAP reporter activity: 1.24

## CC(NCCC(c1ccccc1)c1ccccc1)c1ccccc1.Cl (stereo not given) (library stock concentration (final ~1000-fold dilution): 10 mM)
RAW-Dual [3]; agonist: LPS (TLR4) 0.1 ug/mL
  NF-kB SEAP reporter activity: 1.18
RAW-Dual [3]; [4]
  NF-kB SEAP reporter activity: 0.723
RAW-Dual [3]; [5]
  NF-kB SEAP reporter activity: 0.754
RAW-Dual [3]; [6]
  NF-kB SEAP reporter activity: 0.637

## CCCCCCCCCCCC(CC1OC(=O)C1CCCCCC)OC(=O)C(CC(C)C)NC=O (stereo not given)
RAW-Dual [2]; [7]
  NF-kB SEAP reporter activity: 0.823
RAW-Dual [2]; [8]
  NF-kB SEAP reporter activity: 0.902

## CCCCCCCCCCCC(CC1OC(=O)C1CCCCCC)OC(=O)C(CC(C)C)NC=O (stereo not given) (library stock concentration (final ~1000-fold dilution): 10 mM)
RAW-Dual [1]; agonist: LPS (TLR4) 0.1 ug/mL
  NF-kB SEAP reporter activity: 1.07
RAW-Dual [1]; [4]
  NF-kB SEAP reporter activity: 1.02
RAW-Dual [1]; [5]
  NF-kB SEAP reporter activity: 0.959
RAW-Dual [1]; [6]
  NF-kB SEAP reporter activity: 0.978

## CN(C)C/C=C/C(=O)Nc1ccc(C(=O)Nc2cccc(Nc3ncc(Cl)c(-c4c[nH]c5ccccc45)n3)c2)cc1.Cl.Cl
RAW-Dual [2]; [9]
  NF-kB SEAP reporter activity: 0.142
RAW-Dual [2]; [10]
  NF-kB SEAP reporter activity: 0.258

## CN(C)C/C=C/C(=O)Nc1ccc(C(=O)Nc2cccc(Nc3ncc(Cl)c(-c4c[nH]c5ccccc45)n3)c2)cc1.Cl.Cl (library stock concentration (final ~1000-fold dilution): 10 mM)
RAW-Dual [3]; agonist: LPS (TLR4) 0.1 ug/mL
  NF-kB SEAP reporter activity: 0.242
RAW-Dual [3]; [4]
  NF-kB SEAP reporter activity: 0.189
RAW-Dual [3]; [5]
  NF-kB SEAP reporter activity: 0.0773
RAW-Dual [3]; [6]
  NF-kB SEAP reporter activity: 0.176

## N#Cc1ccnc(N2C(=O)CCC2C(=O)N(c2cncc(F)c2)C(C(=O)NC2CC(F)(F)C2)c2ccccc2Cl)c1 (stereo not given) (library stock concentration (final ~1000-fold dilution): 10 mM)
RAW-Dual [1]; agonist: LPS (TLR4) 0.1 ug/mL
  NF-kB SEAP reporter activity: 1.37
RAW-Dual [1]; [4]
  NF-kB SEAP reporter activity: 1.16
RAW-Dual [1]; [5]
  NF-kB SEAP reporter activity: 0.753
RAW-Dual [1]; [6]
  NF-kB SEAP reporter activity: 0.775

## N#Cc1ccnc(N2C(=O)CCC2C(=O)N(c2cncc(F)c2)C(C(=O)NC2CC(F)(F)C2)c2ccccc2Cl)c1 (stereo not given)
RAW-Dual [2]; [7]
  NF-kB SEAP reporter activity: 1.14
RAW-Dual [2]; [8]
  NF-kB SEAP reporter activity: 1.16

Reference: the supplement of paper PMC10037445
